Experimental findings from PubChem BioAssay (Tox21) are described below.

Each structure is given as a SMILES string. Values joined by “and” are separate entries in the source; they are usually repeats but may differ in a detail not shown here. Identical values can stand only once. Records with an inconclusive call do not appear. A structure can be active in one record and inactive in another. Active and inactive are the calls of the source. How the calls were made is not given here.
On the % scale 0 is the no-effect control and ±100 the full control effect; potency means the concentration at half of the fitted maximal effect.

The assay is described as follows: qHTS assay to identify small molecule antagonists of the estrogen related receptor signaling pathway with the pleiotropic PPARgamma coactivator (PGC) from Tox21 10K library (AID 1224841). Further: actives are mostly falling curves and most rising ones were filed inactive; nearly all actives have a fitted effect of over 50% in size. The following applies: PGC/ERR reporter cell line, ONE-Glo luciferase, 18 h; series mostly up to 92.4 µM; activity, negative = inhibition: at the top concentration. The method in brief: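 In the PGC/ERR line, DMSO solutions of test chemicals are pin-delivered to 2,000 cells/well six hours after dispensing. Following eighteen hours' incubation, One-Glo reagent is added and luminescence recorded.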
Consider `CCNS(=O)(=O)C(F)(F)C(F)(F)C(F)(F)C(F)(F)C(F)(F)C(F)(F)C(F)(F)C(F)(F)F`, for which the “activity, negative = inhibition” value is -16.1% (inactive).

Consider `ClSC(Cl)(Cl)Cl`, for which the “activity, negative = inhibition” value is 8.07% (inactive).

`CCCCCCCCCCCCCCn1cc[n+](C)c1`: the Potency is 24.4 µM (active) and 24.1 µM (active) and inactive.

Consider `Cc1ccn2nc(S(=O)(=O)Nc3c(F)cccc3F)nc2n1`, for which the “activity, negative = inhibition” value is 0.0598% (inactive).

For `C[C@H]1[C@H](c2ccc(Cl)cc2)SC(=O)N1C(=O)NC1CCCCC1`, the Potency was 61.1 µM (active).

For the compound `Oc1ccc2[nH]cc(CCCCN3CC=C(c4ccccc4)CC3)c2c1`, the Potency was 5.96 µM (active).

Regarding `Oc1ccc([C@H]2CNCc3c2ccc(O)c3O)cc1O`, the “activity, negative = inhibition” value is 1.35% [at 42.5 µM] (inactive).

For `CC1(C)C(C=C(Cl)Cl)C1C(=O)OC(C#N)c1ccc(F)c(Oc2ccccc2)c1` (stereo unspecified), the “activity, negative = inhibition” value was -23.6% (inactive).

Take `O=Cc1ccccc1`: the “activity, negative = inhibition” value is -2.61% (inactive).

Turning to `O=C(Nc1ccc(F)cc1F)c1cccnc1Oc1cccc(C(F)(F)F)c1`, the “activity, negative = inhibition” value was 16.7% (inactive).

Turning to `O=C1C2(Cl)C3(Cl)C4(Cl)C(Cl)(Cl)C5(Cl)C3(Cl)C1(Cl)C5(Cl)C24Cl` (stereo unspecified), the Potency was 53.6 µM (active).

Consider `C[C@]12C/C(=C/O)C(=O)C[C@@H]1CC[C@@H]1[C@@H]2CC[C@@]2(C)[C@H]1CC[C@]2(C)O`, for which the Potency was 43.7 µM (active) and 26.6 µM (active).

As for `C=CC(=O)[O][Sn]([CH2]CCC)([CH2]CCC)[CH2]CCC`, the Potency is 13.7 µM (active).

With `c1ccc2c(c1)cc1ccc3cccc4ccc2c1c34`, the “activity, negative = inhibition” value was 98.1% (inactive).

Take `Brc1cccc(-c2ccccc2)c1`: the “activity, negative = inhibition” value is 3.87% (inactive).

`O=[N+]([O-])c1ccc(Cl)c(Cl)c1Cl`: the “activity, negative = inhibition” value was -14.9% (inactive).
